From the supplement of paper PMC4466140

biological target: AgAbp1; test: SPOT peptide array binding signal intensity (averaged, normalized) (arbitrary units (background-subtracted, floor 0; scale differs between SH3 domains)); higher = stronger binding of the SH3 domain to the peptide
In short: (§1)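 Binding signal refers to normalized, background-subtracted spot intensity averaged over replicates, expressed in arbitrary units that differ between domains. GST-fused SH3 domains from four yeast species were incubated at 10 μg/ml overnight at 4°C on cellulose membranes of synthetic 15-mer peptides with cysteines replaced by serines. Bound protein was detected with anti-GST antibody, an HRP anti-mouse secondary and luminol, and quantified with Genespotter.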

| Binder | SPOT peptide array binding signal intensity |
| --- | --- |
| VPPPMQPPPIESSNL | ≤ 0 |

biological target: AgBbc1; test: as above
In short: as §1

| Binder | SPOT peptide array binding signal intensity |
| --- | --- |
| VPPPMQPPPIESSNL | 2.5 |

biological target: AgBem1-D1; test: as above
In short: as §1

| Binder | SPOT peptide array binding signal intensity |
| --- | --- |
| VPPPMQPPPIESSNL | 238 |

biological target: AgBzz1-D1; test: as above
In short: as §1

| Binder | SPOT peptide array binding signal intensity |
| --- | --- |
| VPPPMQPPPIESSNL | ≤ 0 |

biological target: AgBzz1-D2; test: as above
In short: as §1

| Binder | SPOT peptide array binding signal intensity |
| --- | --- |
| VPPPMQPPPIESSNL | ≤ 0 |

biological target: AgCyk3; test: as above
In short: as §1

| Binder | SPOT peptide array binding signal intensity |
| --- | --- |
| VPPPMQPPPIESSNL | 0.5 |

biological target: AgFus1; test: as above
In short: as §1

| Binder | SPOT peptide array binding signal intensity |
| --- | --- |
| VPPPMQPPPIESSNL | 159 |

biological target: AgHof1; test: as above
In short: as §1

| Binder | SPOT peptide array binding signal intensity |
| --- | --- |
| VPPPMQPPPIESSNL | 0.25 |

biological target: AgHse1; test: as above
In short: as §1

| Binder | SPOT peptide array binding signal intensity |
| --- | --- |
| VPPPMQPPPIESSNL | 90 |

biological target: AgLsb1; test: as above
In short: as §1

| Binder | SPOT peptide array binding signal intensity |
| --- | --- |
| VPPPMQPPPIESSNL | ≤ 0 |

biological target: AgLsb4; test: as above
In short: as §1

| Binder | SPOT peptide array binding signal intensity |
| --- | --- |
| VPPPMQPPPIESSNL | ≤ 0 |

biological target: AgMyo5; test: as above
In short: as §1

| Binder | SPOT peptide array binding signal intensity |
| --- | --- |
| VPPPMQPPPIESSNL | 102 |

biological target: AgNbp2; test: as above
In short: as §1

| Binder | SPOT peptide array binding signal intensity |
| --- | --- |
| VPPPMQPPPIESSNL | 98 |

biological target: AgRvs167; test: as above
In short: as §1

| Binder | SPOT peptide array binding signal intensity |
| --- | --- |
| VPPPMQPPPIESSNL | ≤ 0 |

biological target: AgSho1; test: as above
In short: as §1

| Binder | SPOT peptide array binding signal intensity |
| --- | --- |
| VPPPMQPPPIESSNL | 67 |

biological target: AgSla1-D1-D2; test: as above
In short: as §1

| Binder | SPOT peptide array binding signal intensity |
| --- | --- |
| VPPPMQPPPIESSNL | ≤ 0 |

biological target: AgSla1-D3; test: as above
In short: as §1

| Binder | SPOT peptide array binding signal intensity |
| --- | --- |
| VPPPMQPPPIESSNL | 0.75 |

biological target: CaAbp1-D1; test: as above
In short: as §1

| Binder | SPOT peptide array binding signal intensity |
| --- | --- |
| VPPPMQPPPIESSNL | ≤ 0 |

biological target: CaAbp1-D2; test: as above
In short: as §1

| Binder | SPOT peptide array binding signal intensity |
| --- | --- |
| VPPPMQPPPIESSNL | 8 |

biological target: CaBbc1; test: as above
In short: as §1

| Binder | SPOT peptide array binding signal intensity |
| --- | --- |
| VPPPMQPPPIESSNL | 10.5 |

biological target: CaBem1-D1; test: as above
In short: as §1

| Binder | SPOT peptide array binding signal intensity |
| --- | --- |
| VPPPMQPPPIESSNL | 26 |

biological target: CaBzz1-D1; test: as above
In short: as §1

| Binder | SPOT peptide array binding signal intensity |
| --- | --- |
| VPPPMQPPPIESSNL | 35 |

biological target: CaBzz1-D2; test: as above
In short: as §1

| Binder | SPOT peptide array binding signal intensity |
| --- | --- |
| VPPPMQPPPIESSNL | 8.25 |

biological target: CaCyk3; test: as above
In short: as §1

| Binder | SPOT peptide array binding signal intensity |
| --- | --- |
| VPPPMQPPPIESSNL | 8 |

biological target: CaFus1; test: as above
In short: as §1

| Binder | SPOT peptide array binding signal intensity |
| --- | --- |
| VPPPMQPPPIESSNL | 740 |

biological target: CaHof1; test: as above
In short: as §1

| Binder | SPOT peptide array binding signal intensity |
| --- | --- |
| VPPPMQPPPIESSNL | ≤ 0 |

biological target: CaHse1; test: as above
In short: as §1

| Binder | SPOT peptide array binding signal intensity |
| --- | --- |
| VPPPMQPPPIESSNL | 68 |

biological target: CaLsb1; test: as above
In short: as §1

| Binder | SPOT peptide array binding signal intensity |
| --- | --- |
| VPPPMQPPPIESSNL | 0.5 |

biological target: CaLsb4; test: as above
In short: as §1

| Binder | SPOT peptide array binding signal intensity |
| --- | --- |
| VPPPMQPPPIESSNL | 388 |

biological target: CaMyo5; test: as above
In short: as §1

| Binder | SPOT peptide array binding signal intensity |
| --- | --- |
| VPPPMQPPPIESSNL | 142 |
